Changes are numbered by the printed parent chain.
Legend:
Experiment in all cases: PBM; 200 nM protein, PBS
Conditions in all cases: dsDNA, one strand shown
HESX1 [1] = target: HESX1 (Homo sapiens, UniProt Q9UBX0 95-180, R165K)
HESX1 [2] = target: HESX1 (Homo sapiens, UniProt Q9UBX0 95-180)
HESX1 [3] = target: HESX1 (Homo sapiens, UniProt Q9UBX0 95-180, R109Q)
HESX1 [4] = target: HESX1 (Homo sapiens, UniProt Q9UBX0 95-180, P111T)
HESX1 [5] = target: HESX1 (Homo sapiens, UniProt Q9UBX0 95-180, F115L)
Chain of HESX1 (Homo sapiens, UniProt Q9UBX0 95-180, F115L) (Q9UBX0 95-180 F115L): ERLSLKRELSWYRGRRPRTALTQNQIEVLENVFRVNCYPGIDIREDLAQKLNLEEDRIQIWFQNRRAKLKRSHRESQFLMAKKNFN

PRRX1 [6] = target: PRRX1 (Homo sapiens, UniProt P54821 80-166)
Chain of PRRX1 (Homo sapiens, UniProt P54821 80-166) (P54821 80-166): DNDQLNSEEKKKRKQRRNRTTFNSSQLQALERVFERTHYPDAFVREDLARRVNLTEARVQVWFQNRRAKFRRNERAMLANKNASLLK

HOXB4 [7] = target: HOXB4 (Homo sapiens, UniProt P17483 148-234)
Chain of HOXB4 (Homo sapiens, UniProt P17483 148-234) (P17483 148-234): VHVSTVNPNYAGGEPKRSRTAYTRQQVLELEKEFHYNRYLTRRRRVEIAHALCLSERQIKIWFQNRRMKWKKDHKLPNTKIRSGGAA

SHOX [8] = target: SHOX (Homo sapiens, UniProt O15266 103-189)
Chain of SHOX (Homo sapiens, UniProt O15266 103-189) (O15266 103-189): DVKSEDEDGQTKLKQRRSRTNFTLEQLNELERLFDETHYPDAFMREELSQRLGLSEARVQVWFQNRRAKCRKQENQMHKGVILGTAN

HOXB9 = HOXB9 (Homo sapiens, UniProt P17482 171-250, T197M)
Chain of HOXB9 (P17482 171-250 T197M): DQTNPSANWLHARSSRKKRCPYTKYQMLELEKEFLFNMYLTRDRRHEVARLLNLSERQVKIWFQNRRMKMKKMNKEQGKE

ALX4 [9] = target: ALX4 (Homo sapiens, UniProt Q9H161 200-286)
Chain of ALX4 (Homo sapiens, UniProt Q9H161 200-286) (Q9H161 200-286): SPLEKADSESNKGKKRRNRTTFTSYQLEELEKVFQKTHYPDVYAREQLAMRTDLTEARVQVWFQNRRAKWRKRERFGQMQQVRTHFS

PAX4 [10] = target: T1, PAX4 (Homo sapiens, UniProt O43316 9-242, R200K)
T1 sequence: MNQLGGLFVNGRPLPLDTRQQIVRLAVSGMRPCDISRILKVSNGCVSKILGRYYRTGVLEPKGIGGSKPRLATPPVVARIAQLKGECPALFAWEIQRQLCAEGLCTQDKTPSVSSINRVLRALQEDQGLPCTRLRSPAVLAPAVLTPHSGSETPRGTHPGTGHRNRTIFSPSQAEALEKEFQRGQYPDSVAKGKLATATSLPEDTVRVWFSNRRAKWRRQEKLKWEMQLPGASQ

PRRX1 [11] = target: PRRX1 (Homo sapiens, UniProt P54821 80-166, F113S)
Chain of PRRX1 (Homo sapiens, UniProt P54821 80-166, F113S) (P54821 80-166 F113S): as the sequence (P54821 80-166) above, with F34S counted along it

PAX4 [12] = target: T2, PAX4 (Homo sapiens, UniProt O43316 9-242)
T2 sequence: T1 sequence with K192R

ALX4 [13] = target: ALX4 (Homo sapiens, UniProt Q9H161 200-286, Q225E)
Chain of ALX4 (Homo sapiens, UniProt Q9H161 200-286, Q225E) (Q9H161 200-286 Q225E): as the sequence (Q9H161 200-286) above, with Q26E counted along it

HOXB4 [14] = target: HOXB4 (Homo sapiens, UniProt P17483 148-234, V174I)
Chain of HOXB4 (Homo sapiens, UniProt P17483 148-234, V174I) (P17483 148-234 V174I): as the sequence (P17483 148-234) above, with V27I counted along it

ALX1 [15] = target: ALX1 (Homo sapiens, UniProt Q15699 118-204, L144V)
Chain of ALX1 (Homo sapiens, UniProt Q15699 118-204, L144V) (Q15699 118-204 L144V): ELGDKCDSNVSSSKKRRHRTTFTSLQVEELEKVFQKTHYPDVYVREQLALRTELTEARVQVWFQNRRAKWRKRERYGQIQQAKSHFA

ALX3 [16] = target: ALX3 (Homo sapiens, UniProt O95076 139-225, N203Q)
Chain of ALX3 (Homo sapiens, UniProt O95076 139-225, N203Q) (O95076 139-225 N203Q): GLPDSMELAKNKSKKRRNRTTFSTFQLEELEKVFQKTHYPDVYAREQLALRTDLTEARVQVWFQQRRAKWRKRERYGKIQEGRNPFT

PAX4 [17] = target: T3, PAX4 (Homo sapiens, UniProt O43316 9-242, R200Q)
T3 sequence: T1 sequence with K192Q

SHOX [18] = target: SHOX (Homo sapiens, UniProt O15266 103-189, R173C)
Chain of SHOX (Homo sapiens, UniProt O15266 103-189, R173C) (O15266 103-189 R173C): as the sequence (O15266 103-189) above, with R71C counted along it

ALX1 [19] = target: ALX1 (Homo sapiens, UniProt Q15699 118-204, L144R)
Chain of ALX1 (Homo sapiens, UniProt Q15699 118-204, L144R) (Q15699 118-204 L144R): as the sequence (Q15699 118-204 L144V) above, with V27R counted along it

PAX4 [20] = target: T4, PAX4 (Homo sapiens, UniProt O43316 9-242, F177V)
T4 sequence: T1 sequence with F169V, K192R

ALX3 [21] = target: ALX3 (Homo sapiens, UniProt O95076 139-225)
Chain of ALX3 (Homo sapiens, UniProt O95076 139-225) (O95076 139-225): as the sequence (O95076 139-225 N203Q) above, with Q65N counted along it

PAX4 [22] = target: T5, PAX4 (Homo sapiens, UniProt O43316 9-242, F177Y)
T5 sequence: T1 sequence with F169Y, K192R

PROP1 [23] = target: PROP1 (Homo sapiens, UniProt O75360 56-141)
Chain of PROP1 (Homo sapiens, UniProt O75360 56-141) (O75360 56-141): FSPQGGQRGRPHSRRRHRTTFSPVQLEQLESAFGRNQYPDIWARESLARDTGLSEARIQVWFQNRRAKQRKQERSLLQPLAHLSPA

PROP1 [24] = target: PROP1 (Homo sapiens, UniProt O75360 56-141, R99H)
Chain of PROP1 (Homo sapiens, UniProt O75360 56-141, R99H) (O75360 56-141 R99H): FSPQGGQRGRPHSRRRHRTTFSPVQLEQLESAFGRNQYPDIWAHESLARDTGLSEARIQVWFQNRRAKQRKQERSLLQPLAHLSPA

VAX1 [25] = target: VAX1 (Homo sapiens, UniProt Q5SQQ9 86-172)
Chain of VAX1 (Homo sapiens, UniProt Q5SQQ9 86-172) (Q5SQQ9 86-172): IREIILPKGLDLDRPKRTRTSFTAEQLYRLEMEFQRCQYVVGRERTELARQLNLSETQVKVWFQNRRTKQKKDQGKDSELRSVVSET

ALX3 [26] = target: ALX3 (Homo sapiens, UniProt O95076 139-225, L168Q)
Chain of ALX3 (Homo sapiens, UniProt O95076 139-225, L168Q) (O95076 139-225 L168Q): as the sequence (O95076 139-225 N203Q) above, with L30Q, Q65N counted along it

ALX3 [27] = target: ALX3 (Homo sapiens, UniProt O95076 139-225, L168V)
Chain of ALX3 (Homo sapiens, UniProt O95076 139-225, L168V) (O95076 139-225 L168V): as the sequence (O95076 139-225 N203Q) above, with L30V, Q65N counted along it

PROP1 [28] = target: PROP1 (Homo sapiens, UniProt O75360 56-141, F88S)
Chain of PROP1 (Homo sapiens, UniProt O75360 56-141, F88S) (O75360 56-141 F88S): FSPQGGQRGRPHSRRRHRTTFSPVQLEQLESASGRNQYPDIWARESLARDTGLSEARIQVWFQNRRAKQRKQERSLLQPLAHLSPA

VAX1 [29] = target: VAX1 (Homo sapiens, UniProt Q5SQQ9 86-172, T142I)
Chain of VAX1 (Homo sapiens, UniProt Q5SQQ9 86-172, T142I) (Q5SQQ9 86-172 T142I): as the sequence (Q5SQQ9 86-172) above, with T57I counted along it

PAX4 [30] = target: T6, PAX4 (Homo sapiens, UniProt O43316 9-242, R227W)
T6 sequence: T1 sequence with K192R, R219W

ALX1 [31] = target: ALX1 (Homo sapiens, UniProt Q15699 118-204)
Chain of ALX1 (Homo sapiens, UniProt Q15699 118-204) (Q15699 118-204): as the sequence (Q15699 118-204 L144V) above, with V27L counted along it

ALX3 [32] = target: ALX3 (Homo sapiens, UniProt O95076 139-225, N203S)
Chain of ALX3 (Homo sapiens, UniProt O95076 139-225, N203S) (O95076 139-225 N203S): as the sequence (O95076 139-225 N203Q) above, with Q65S counted along it

VAX1 [33] = target: VAX1 (Homo sapiens, UniProt Q5SQQ9 86-172, K157R)
Chain of VAX1 (Homo sapiens, UniProt Q5SQQ9 86-172, K157R) (Q5SQQ9 86-172 K157R): as the sequence (Q5SQQ9 86-172) above, with K72R counted along it

Chain of HESX1 (Homo sapiens, UniProt Q9UBX0 95-180, P111T) (Q9UBX0 95-180 P111T): as the sequence (Q9UBX0 95-180 F115L) above, with P17T, L21F counted along it
Chain of HESX1 (Homo sapiens, UniProt Q9UBX0 95-180, R165K) (Q9UBX0 95-180 R165K): as the sequence (Q9UBX0 95-180 F115L) above, with L21F, R71K counted along it
Chain of HESX1 (Homo sapiens, UniProt Q9UBX0 95-180) (Q9UBX0 95-180): as the sequence (Q9UBX0 95-180 F115L) above, with L21F counted along it
Chain of HESX1 (Homo sapiens, UniProt Q9UBX0 95-180, R109Q) (Q9UBX0 95-180 R109Q): as the sequence (Q9UBX0 95-180 F115L) above, with R15Q, L21F counted along it

TATCAATA was tested, and the binding signal (HESX1 [1]) was 7.76 upbm affinity estimate (log intensity, higher = more binding, comparable within an allelic series), the binding signal (HESX1 [2]) was 7.98 upbm affinity estimate (log intensity, higher = more binding, comparable within an allelic series) and the binding signal (HESX1 [3]) was 7.49 upbm affinity estimate (log intensity, higher = more binding, comparable within an allelic series). For the same sequence, the binding signal (HESX1 [4]) was 7.63 upbm affinity estimate (log intensity, higher = more binding, comparable within an allelic series), the binding signal (HESX1 [5]) was 7.36 upbm affinity estimate (log intensity, higher = more binding, comparable within an allelic series) and the binding signal (PRRX1 [6]) was 11.7 upbm affinity estimate (log intensity, higher = more binding, comparable within an allelic series).
With TAAATTAA the binding signal (HOXB4 [7]) was 12.9 upbm affinity estimate (log intensity, higher = more binding, comparable within an allelic series), the binding signal (SHOX [8]) was 11.8 upbm affinity estimate (log intensity, higher = more binding, comparable within an allelic series) and the binding signal (HOXB9) was 9.99 upbm affinity estimate (log intensity, higher = more binding, comparable within an allelic series). The binding signal (ALX4 [9]) was 13.9 upbm affinity estimate (log intensity, higher = more binding, comparable within an allelic series), the binding signal (PAX4 [10]) was 11.8 upbm affinity estimate (log intensity, higher = more binding, comparable within an allelic series) and the binding signal (PRRX1 [11]) was 11.2 upbm affinity estimate (log intensity, higher = more binding, comparable within an allelic series). The binding signal (PAX4 [12]) was 12.3 upbm affinity estimate (log intensity, higher = more binding, comparable within an allelic series), the binding signal (ALX4 [13]) was 13.1 upbm affinity estimate (log intensity, higher = more binding, comparable within an allelic series) and the binding signal (HOXB4 [14]) was 13.6 upbm affinity estimate (log intensity, higher = more binding, comparable within an allelic series). The binding signal (ALX1 [15]) was 11.8 upbm affinity estimate (log intensity, higher = more binding, comparable within an allelic series), the binding signal (ALX3 [16]) was 8.53 upbm affinity estimate (log intensity, higher = more binding, comparable within an allelic series) and the binding signal (PAX4 [17]) was 12 upbm affinity estimate (log intensity, higher = more binding, comparable within an allelic series). For the same sequence, the binding signal (SHOX [18]) was 9.24 upbm affinity estimate (log intensity, higher = more binding, comparable within an allelic series), the binding signal (ALX1 [19]) was 11.5 upbm affinity estimate (log intensity, higher = more binding, comparable within an allelic series) and the binding signal (PAX4 [20]) was 10.6 upbm affinity estimate (log intensity, higher = more binding, comparable within an allelic series). For the same sequence, the binding signal (ALX3 [21]) was 12.4 upbm affinity estimate (log intensity, higher = more binding, comparable within an allelic series), the binding signal (PAX4 [22]) was 11 upbm affinity estimate (log intensity, higher = more binding, comparable within an allelic series) and the binding signal (PROP1 [23]) was 11.2 upbm affinity estimate (log intensity, higher = more binding, comparable within an allelic series). For the same sequence, the binding signal (PROP1 [24]) was 11 upbm affinity estimate (log intensity, higher = more binding, comparable within an allelic series), the binding signal (VAX1 [25]) was 12.6 upbm affinity estimate (log intensity, higher = more binding, comparable within an allelic series) and the binding signal (ALX3 [26]) was 10.4 upbm affinity estimate (log intensity, higher = more binding, comparable within an allelic series). The binding signal (HESX1 [4]) was 10.1 upbm affinity estimate (log intensity, higher = more binding, comparable within an allelic series), the binding signal (ALX3 [27]) was 9.89 upbm affinity estimate (log intensity, higher = more binding, comparable within an allelic series) and the binding signal (PROP1 [28]) was 7.74 upbm affinity estimate (log intensity, higher = more binding, comparable within an allelic series). The binding signal (VAX1 [29]) was 12.4 upbm affinity estimate (log intensity, higher = more binding, comparable within an allelic series), the binding signal (PAX4 [30]) was 11 upbm affinity estimate (log intensity, higher = more binding, comparable within an allelic series) and the binding signal (ALX1 [31]) was 12.4 upbm affinity estimate (log intensity, higher = more binding, comparable within an allelic series). The binding signal (ALX3 [32]) was 8.68 upbm affinity estimate (log intensity, higher = more binding, comparable within an allelic series), the binding signal (PRRX1 [6]) was 13.4 upbm affinity estimate (log intensity, higher = more binding, comparable within an allelic series) and the binding signal (VAX1 [33]) was 12.4 upbm affinity estimate (log intensity, higher = more binding, comparable within an allelic series).
